Inconclusive results are not listed. Entries that show only a call come without a potency. Calls of active or inactive are those of the source. The call rests on the fitted dose curve; in most records, active means well fitted cell-killing curve with a large enough effect in the repeat runs; inconclusive means weak or mixed curves, or effect the other way; inactive means flat fitted curve, though single readings scatter.

The assay is described as follows: qHTS RealTime-Glo MT Cell Viability Assay in HEK293 cells - 0 hour (AID 1224880). Further: top concentration of the series differs between compounds; nearly all actives have a fitted effect of over 45% in size. The conditions noted are these: RealTime-Glo luminescence; series mostly up to 76.8 µM. The text has this: U.S. Tox21 Program National Center for Advancing Translational Sciences [NCATS] NIH Chemical Genomics Center [NCGC] U.S. Environmental Protection Agency [EPA] National Institutes of Environmental Health Sciences [NIEHS] National Toxicology Program [NTP] U.S. Food and Drug Administration [FDA] Tox21 Assay Overview: Measure of cell viability is critical in the cell-base assay. Analysis of cell viability is necessary for the characterization of cell responses to cytotoxic drugs and environmental stress. A RealTime-Glo MT Cell Viability Assay to monitor cell viability in real time of continues cell culture during 40 hours of compound treatment was used to screen Tox21 10K library compounds in Hek293 cells. The RealTime-Glo MT Cell Viability Assay is a nonlytic, homogeneous, bioluminescent method to measure cell viability in real time using a simple, plate-based method. The assay involves adding NanoLuc luciferase and a cell-permeant prosubstrate to cells in culture. Viable cells reduce the proprietary prosubstrate to generate a substrate for NanoLuc luciferase. This substrate diffuses from cells into the surrounding culture medium, where it is rapidly used by the NanoLuc Enzyme to produce a luminescent signal. The signal correlates with the number of viable cells, making the assay well suited for cytotoxicity studies.
Tox21 Assay Protocol Summary: The mixture of Hek293 cell suspension and reagents were dispensed at 600cells/6 ul/well in 1536-well tissue culture treated black solid bottom plates using a Multidrop dispenser. After the assay plates were incubated at a 37 C/5% CO2 incubator for 5 hours, 23 nL of compounds dissolved in DMSO, positive and negative controls was transferred to the assay plate by a pintool work station. The plates were incubated at 37 C for 40 hours. The luminescence intensity were measured at 0h, 8h, 16h, 24h, 32h and 40h time points using ViewLux plate reader during compound treatment.
(Quantitative high-throughput screening tests each substance at several concentrations.)
For `O=C(O)c1ccccc1OP(=O)(O)O`, the Potency result is “inactive”.

Regarding `CCO[Si](CCC1CCC2OC2C1)(OCC)OCC` (stereo not given), the Potency result was “inactive”.

Take `OCCOc1ccc(OCCO)cc1`: the Potency entry was “inactive”.

As to `C[C@H](NC(CCc1ccccc1)C(=O)O)C(=O)N1CCC[C@H]1C(=O)O` (stereo not given in full), the Potency entry was “inactive”.

`COC(=O)NN`: the Potency entry is “inactive”.

For `CC(C[N+](C)(C)C)OC(N)=O` (stereo not given), the Potency result is “inactive”.

In the case of `CCSC(=O)N(CC(C)C)CC(C)C`, the Potency result was “inactive”.

On to `CC(=O)OCC(CCn1cnc2cnc(N)nc21)COC(C)=O`, for which the Potency entry was “inactive”.

With `O=[N+]([O-])c1ccc(F)cc1F`, the Potency entry is “inactive”.

On to `CC(C)OC(=O)c1ccccc1`, for which the Potency result was “inactive”.

For the molecule `CCOC(=O)c1cccc(N)c1`, the Potency entry is “inactive”.

Consider `COc1ccc2c(c1)CCCC2=O`, for which the Potency result was “inactive”.

As for `FC(F)OC(Cl)C(F)(F)F` (stereo not given), the Potency entry was “inactive”.

Turning to `CCOC(C)(C)C`, the Potency entry was “inactive”.

For the molecule `CN1CCC(=C2c3ccccc3CC(=O)c3sccc32)CC1`, the Potency result was “inactive”.

In the case of `C=CCS(=O)(=O)O`, the Potency result is “inactive”.

`OC(CCN1CCCCC1)(c1ccccc1)C1CC2C=CC1C2` (stereo not given): the Potency result was “inactive”.

Take `O=C(CCCN1CCC(O)(c2cccc(C(F)(F)F)c2)CC1)c1ccc(F)cc1`: the Potency entry was “inactive”.

Consider `O=C1NC(=O)[C@@]2(CCOc3ccc(F)cc32)N1`, for which the Potency result was “inactive”.

For the molecule `CCC(C)S` (stereo not given), the activity change, negative = cytotoxicity is 2.99% [at 2.72 µM] (inactive).

With `Cc1sccc1Br`, the Potency entry was “inactive”.

For the molecule `CC(=O)OC/C=C(\C)CC/C=C(\C)CCC=C(C)C`, the Potency result was “inactive”.

`OC1CCCCC1c1ccccc1` (stereo not given): the Potency entry was “inactive”.

On to `Cc1cccn2c(=O)c(-c3nnn[nH]3)cnc12`, for which the activity change, negative = cytotoxicity was 7.45% [at 15.8 µM] (inactive).

For `O=C(O)CN(CCOCCOCCN(CC(=O)O)CC(=O)O)CC(=O)O`, the activity change, negative = cytotoxicity was 4.27% [at 0.29 µM] (inactive).

On to `CCCCOCCOCCOCc1cc2c(cc1CCC)OCO2`, for which the Potency entry is “inactive”.

Regarding `COc1c(N2C[C@@H]3CCCN[C@@H]3C2)c(F)cc2c(=O)c(C(=O)O)cn(C3CC3)c12`, the Potency entry was “inactive”.

For the molecule `CC(C)(C)c1nnc(NS(=O)(=O)c2ccccc2)s1`, the Potency result is “inactive”.

For the molecule `CC/C=C\CCOC(C)=O`, the Potency entry is “inactive”.

Take `O=C1CCCC(=O)C1`: the Potency result was “inactive”.

As for `Cn1c(N)c(N=O)c(=O)n(C)c1=O`, the Potency result is “inactive”.

For the molecule `O=C(c1ccccc1)C1CCCCC1`, the Potency entry is “inactive”.

As to `CS(=O)(=O)O`, the Potency entry was “inactive”.

For `CCC=O`, the Potency entry is “inactive”.

Turning to `CC(C)(c1ccc(O)cc1)c1ccc(O)cc1`, the Potency result is “inactive”.

As for `CC(C)c1cc2c(cc1S(=O)(=O)O)[C@@]1(C)CCC[C@@](C)(C(=O)O)[C@@H]1CC2`, the Potency entry was “inactive”.

`CCCCCCCCCCCCCC=O`: the activity change, negative = cytotoxicity was 8.28% [at 6.97 µM] (inactive).

In the case of `CC(C)(C)c1ccc(O)c(O)c1`, the Potency result was “inactive”.

`C1CN(CCOCCN2CCOCC2)CCO1`: the Potency entry is “inactive”.

For `N[C@@H](C(=O)N[C@@H]1C(=O)N2C(C(=O)O)=C(Cl)CS[C@H]12)c1ccccc1`, the activity change, negative = cytotoxicity was 12.5% [at 6.97 µM] (inactive).

For the origin of these results see PubChem BioAssay (Tox21).
